We go through 1 compound from PubChem BioAssay AID504401 (The Scripps Research Institute Molecular Screening Center, 2011).

This assay deals with Rolipram. The assay is described as follows: CYP450 and receptor off-target profile – biochemical, Ricerca HitProfilingScreen, selectivity assay for GPR7 antagonist project, late-stage follow-up (AID 504401). The conditions noted are these: Ricerca radioligand binding and CYP450 panel, at 10 µM, hits give high values.

A number with no mark means an inactive call. No rule for the calls is given here.

In general, inhibition refers to the relative decrease from the control value, in per cent. Take `COc1ccc(Oc2c(Cl)cnn(-c3cc(C)cc(C)c3)c2=O)cc1`: the inhibition was 22%.
